Source: PubChem BioAssay
Sampled rows, rich in hits. Any-hit rate of the full collection: about 5.7%.
hcDAF-12 act: activators of H. contortus DAF-12 nuclear receptor; HEK293 hcDAF-12 lit1-tk-luc reporter, luminescence; 0% DMSO, 100% Δ7-dafachronic acid; 1.4% of 370,000 active; activation, % at 6.8 µM;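 active means activation above the mean of all tested compounds plus 3 SD, cut at about 5.5% in these data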;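 further: 100% = response to 3 µM Δ7-dafachronic acid high control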
ssDAF12 agonist: S. stercoralis DAF-12 activation, primary screen; HEK293 ssDAF-12/GRIP1 lit1-tk-luc reporter, luminescence; % of 3 µM dafachronic acid response; 1% of 370,000 active; activation, % at 6.8 µM;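 active means activation above the mean over all tested compounds plus 3 SD, cut at about 0.9% in these data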;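 further: 0% = DMSO-only wells and 100% = 3 µM delta7-dafachronic acid wells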
DAX1 inh-1: inhibitors of DAX1 repression of SF-1 activated StAR promoter. HEK293T StAR-luciferase reporter, SF-1/DAX-1 repression relief. inhibition, % at 6.8 µM. 1.1% of 370,000 active. AID 652010;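 active means inhibition above the mean over all tested compounds plus 3 SD, cut at about 3.6% in these data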;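 further: 0% = DAX-1 cells with DMSO and 100% = cells lacking DAX-1 with DMSO; higher inhibition means more luminescence from relief of DAX-1 repression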
hgDAF12 agonist: activates the H. glycines DAF-12 receptor ligand-binding domain; HEK293 GAL4-hgDAF12 UAS-luciferase reporter, agonist luminescence; normalized to butyrate control; activation, % at 6.8 µM; 1.8% of 370,000 active; AID 687014;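 active means activation above a cutoff set at the mean of all screened compounds plus 3 SD, cut at about 10% in these data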;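 further: 0% = DMSO wells and 100% = sodium butyrate wells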
DAX1 inh-2: inhibits human nuclear receptor DAX1; HEK293 Gal4-DAX1 luciferase reporter, luminescence; inhibition, % at 6.75 µM; 0.99% of 340,000 active; AID 504766;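 active means inhibition above the mean over all tested compounds plus 3 SD, cut at about 4.2% in these data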;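 further: 0% = DAX1-transfected cells with DMSO and 100% = empty-vector control cells with DMSO; inhibition shows as a rise in luminescence from relieved DAX1 repression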
AHR activator: activators of human aryl hydrocarbon receptor | AHR-responsive luciferase reporter cells, luminescence | 2.5% of 320,000 active | activation, % at 5 µM | P35869; in the data active means activation above about 47%;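 further: 0% = vehicle wells and 100% = reference agonist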
DAX1 conf: NR0B1 (human) inhibition, confirmation; HEK293T StAR-promoter luciferase reporter, SF-1/DAX-1 repression; 87% of 2,400 active; shares compounds with DAX1 inh-1; inhibition, % at 6.8 µM;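 active means inhibition above the average of every tested compound plus 3 SD, cut at about 3.8% in these data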;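 further: 0% = DAX-1 cells with DMSO and 100% = no DAX-1 control cells with DMSO; active compounds raise luminescence by relieving repression of the StAR reporter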
Target sequence (P51843 whole entry, looked up): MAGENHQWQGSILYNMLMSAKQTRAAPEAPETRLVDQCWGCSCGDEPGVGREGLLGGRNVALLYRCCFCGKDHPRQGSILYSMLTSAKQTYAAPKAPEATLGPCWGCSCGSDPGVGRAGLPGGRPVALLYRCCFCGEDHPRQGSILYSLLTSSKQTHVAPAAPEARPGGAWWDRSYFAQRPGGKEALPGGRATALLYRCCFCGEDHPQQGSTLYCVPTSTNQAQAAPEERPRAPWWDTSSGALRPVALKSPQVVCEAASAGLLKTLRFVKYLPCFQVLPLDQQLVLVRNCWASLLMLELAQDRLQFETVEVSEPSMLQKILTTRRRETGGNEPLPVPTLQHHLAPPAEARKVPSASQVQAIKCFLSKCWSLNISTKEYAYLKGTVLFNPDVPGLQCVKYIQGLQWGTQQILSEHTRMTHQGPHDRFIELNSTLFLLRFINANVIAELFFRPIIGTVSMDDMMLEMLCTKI
SF1 mutant ctr: counter-screen for DAX1 inhibitors: nonselective inhibitors with SF-1 AF2 mutant; 78% of 2,400 active; shares compounds with DAX1 inh-1; inhibition, % at 6.8 µM; HEK293 StAR-luciferase, luminescence;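 active means inhibition above the mean of all tested compounds plus 3 SD, cut at about 3% in these data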;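 further: 0% = DAX-1 transfected cells with DMSO and 100% = cells without DAX-1 with DMSO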
LXRb hcDAF ctr: LXR-beta agonism as hcDAF-12 counter-screen. AID 743027. activation, % at 6.8 µM. 3,400 tested, under 10 active. HEK293 Gal4-LXR tk-luc reporter, luminescence, 24 h; normalized: DMSO 0%, positive control 100%. shares compounds with hcDAF-12 act;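 active means mean percent activation of the reporter above a cutoff set as the average over tested compounds plus their standard deviation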
hcDAF12 conf: confirmation of H. contortus DAF-12 agonists; shares compounds with hcDAF-12 act; HEK293 hcDAF-12 lit1-tk-luc reporter, luminescence; % of Δ7-dafachronic acid response; activation, % at 6.8 µM; 61% of 3,400 active; AID 743032;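 active means mean activation across triplicate tests above the threshold derived from the earlier primary screen, cut at about 5.5% in these data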;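 further: 0% = DMSO only wells and 100% = 3 µM Δ7-dafachronic acid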
The depositor's hits bear a star; nt = no result given.

SMILES | hcDAF-12 act | ssDAF12 agonist | DAX1 inh-1 | hgDAF12 agonist | DAX1 inh-2 | AHR activator | DAX1 conf | SF1 mutant ctr | LXRb hcDAF ctr | hcDAF12 conf
O=C1CCC(c2ccc3ccccc3c2)O1 (stereo not given) | 1 | -1 | 0 | 5 | 0 | nt | nt | nt | nt | nt
CCOC(=O)N1CCC(NC(=O)c2cc(-c3ccc(OC)cc3)nc3ccccc23)CC1 | -1 | -1 | 0 | 2 | 0 | 4 | nt | nt | nt | nt
COc1cccc(NC(=O)c2sc3nc4n(c(=O)c3c2C)CCC4)c1 | 3 | -1 | 4.7* | 6 | 0 | 0 | 5.0* | 5.9* | nt | nt
O=C1C(=C2CCc3ccccc32)Cc2ccccc21 | 15* | 2.3* | 7.1* | 21* | nt | nt | 16* | 9.0* | 2 | 21*
FC(F)(F)c1ccccc1CN1CCCc2nc(-c3ccccc3)ccc21 | 0 | -1 | 1 | 0 | nt | nt | nt | nt | nt | nt
O=C(Nc1nc(-c2ccccn2)cs1)c1cc2ccccc2o1 | 3 | 0 | 0 | 7 | -2 | 29 | nt | nt | nt | nt
CC1=Nn2c(nnc2-c2n[nH]c3c2CCC3)SC1 | -2 | -1 | 0 | -1 | 0 | 25 | nt | nt | nt | nt
O=C1c2ccccc2S(=O)(=O)N1CC1CC(c2ccccc2Cl)=NO1 (stereo not given) | 8.7* | 1 | 5.5* | 15* | 3 | 11 | 11* | 8.1* | 1 | 13*
Cc1ccc(OCC(=O)Nc2ccon2)c([N+](=O)[O-])c1 | 3 | 0 | 5.3* | 6 | 2 | 0 | 6.5* | 3.7* | nt | nt
O=C(O)/C=C/c1cnn(-c2ccccc2)c1 | 1 | -1 | 5.0* | 3 | -2 | nt | 7.3* | 3.5* | nt | nt
Fc1ccccc1/C=N/Nc1nc2ccccc2o1 | 2 | 0 | 1 | 5 | 4 | 18 | nt | nt | nt | nt
NC(=O)c1ccsc1NC(=O)c1ccc2c(c1)CCCC2 | 14* | 2.5* | 6.8* | 19* | 0 | 40 | 12* | 7.8* | 2 | 21*
Cc1ccc(NC(=O)N2CCCCC2)cc1NC(=O)N1CCCCC1 | -1 | -1 | 0 | 1 | 0 | 13 | nt | nt | nt | nt
COc1ccc(C2=Nc3ccccc3N(C(=O)Cc3cc(OC)cc(OC)c3)C2C(=O)NC(C)(C)C)cc1 (stereo not given) | -1 | -1 | -1 | -3 | nt | nt | nt | nt | nt | nt
COc1ccc(Br)cc1C1Nc2cccc3cccc(c23)N1 | 0 | -1 | 0 | 1 | 1 | 27 | nt | nt | nt | nt
CC(C)Oc1cccc(C(=O)Nc2ccc(Br)cc2F)c1 | 7.4* | 0 | 6.6* | 17* | 4.7* | 4 | 15* | 8.4* | 1 | 4
Cc1ccc(/C=C/C(=O)Nc2ncc(C)s2)o1 | 7.2* | 0 | 3 | 9 | 2 | 37 | nt | nt | 1 | 5
O=C(CNc1ccc2ccccc2c1)N/N=C/c1ccncc1 | 8.0* | 0 | 0 | 3 | 0 | 44 | nt | nt | 0 | 1
COc1ccc(C2=Nc3ccccc3N(C(=O)Cc3cc(OC)cc(OC)c3)C2C(=O)NC(C)C)cc1 (stereo not given) | 6.7* | 0.9* | 6.0* | 12* | nt | nt | 9.8* | 6.4* | 1 | 5.7*
CC(C)Cc1nnc(NC(=O)CCC(=O)NCCc2ccc(Cl)cc2)s1 | -3 | -1 | 0 | 6 | 2 | -1 | nt | nt | nt | nt
